Measured values taken from the supplement of paper PMC11732987, “Enantioselective OTUD7B fragment discovery through chemoproteomics screening and high-throughput optimisation” (Communications Chemistry, 2025).
A number with no mark means an inactive call.

Experiments:
Experiment in all cases: log2 ratio of Biotin-Ahx-Ub-VS probe labelling (fragment/DMSO); higher = less target engagement (more negative = stronger competition), active = hit call of the paper (q ≤ 0.05, log2 ratio ≤ -1)
Details in all cases: compound concentration: 200 uM; treatment time: 3 h
UniProt O00507 = biological target: UniProt O00507
Sequence of UniProt O00507 (O00507 whole entry, the tested form may be a part): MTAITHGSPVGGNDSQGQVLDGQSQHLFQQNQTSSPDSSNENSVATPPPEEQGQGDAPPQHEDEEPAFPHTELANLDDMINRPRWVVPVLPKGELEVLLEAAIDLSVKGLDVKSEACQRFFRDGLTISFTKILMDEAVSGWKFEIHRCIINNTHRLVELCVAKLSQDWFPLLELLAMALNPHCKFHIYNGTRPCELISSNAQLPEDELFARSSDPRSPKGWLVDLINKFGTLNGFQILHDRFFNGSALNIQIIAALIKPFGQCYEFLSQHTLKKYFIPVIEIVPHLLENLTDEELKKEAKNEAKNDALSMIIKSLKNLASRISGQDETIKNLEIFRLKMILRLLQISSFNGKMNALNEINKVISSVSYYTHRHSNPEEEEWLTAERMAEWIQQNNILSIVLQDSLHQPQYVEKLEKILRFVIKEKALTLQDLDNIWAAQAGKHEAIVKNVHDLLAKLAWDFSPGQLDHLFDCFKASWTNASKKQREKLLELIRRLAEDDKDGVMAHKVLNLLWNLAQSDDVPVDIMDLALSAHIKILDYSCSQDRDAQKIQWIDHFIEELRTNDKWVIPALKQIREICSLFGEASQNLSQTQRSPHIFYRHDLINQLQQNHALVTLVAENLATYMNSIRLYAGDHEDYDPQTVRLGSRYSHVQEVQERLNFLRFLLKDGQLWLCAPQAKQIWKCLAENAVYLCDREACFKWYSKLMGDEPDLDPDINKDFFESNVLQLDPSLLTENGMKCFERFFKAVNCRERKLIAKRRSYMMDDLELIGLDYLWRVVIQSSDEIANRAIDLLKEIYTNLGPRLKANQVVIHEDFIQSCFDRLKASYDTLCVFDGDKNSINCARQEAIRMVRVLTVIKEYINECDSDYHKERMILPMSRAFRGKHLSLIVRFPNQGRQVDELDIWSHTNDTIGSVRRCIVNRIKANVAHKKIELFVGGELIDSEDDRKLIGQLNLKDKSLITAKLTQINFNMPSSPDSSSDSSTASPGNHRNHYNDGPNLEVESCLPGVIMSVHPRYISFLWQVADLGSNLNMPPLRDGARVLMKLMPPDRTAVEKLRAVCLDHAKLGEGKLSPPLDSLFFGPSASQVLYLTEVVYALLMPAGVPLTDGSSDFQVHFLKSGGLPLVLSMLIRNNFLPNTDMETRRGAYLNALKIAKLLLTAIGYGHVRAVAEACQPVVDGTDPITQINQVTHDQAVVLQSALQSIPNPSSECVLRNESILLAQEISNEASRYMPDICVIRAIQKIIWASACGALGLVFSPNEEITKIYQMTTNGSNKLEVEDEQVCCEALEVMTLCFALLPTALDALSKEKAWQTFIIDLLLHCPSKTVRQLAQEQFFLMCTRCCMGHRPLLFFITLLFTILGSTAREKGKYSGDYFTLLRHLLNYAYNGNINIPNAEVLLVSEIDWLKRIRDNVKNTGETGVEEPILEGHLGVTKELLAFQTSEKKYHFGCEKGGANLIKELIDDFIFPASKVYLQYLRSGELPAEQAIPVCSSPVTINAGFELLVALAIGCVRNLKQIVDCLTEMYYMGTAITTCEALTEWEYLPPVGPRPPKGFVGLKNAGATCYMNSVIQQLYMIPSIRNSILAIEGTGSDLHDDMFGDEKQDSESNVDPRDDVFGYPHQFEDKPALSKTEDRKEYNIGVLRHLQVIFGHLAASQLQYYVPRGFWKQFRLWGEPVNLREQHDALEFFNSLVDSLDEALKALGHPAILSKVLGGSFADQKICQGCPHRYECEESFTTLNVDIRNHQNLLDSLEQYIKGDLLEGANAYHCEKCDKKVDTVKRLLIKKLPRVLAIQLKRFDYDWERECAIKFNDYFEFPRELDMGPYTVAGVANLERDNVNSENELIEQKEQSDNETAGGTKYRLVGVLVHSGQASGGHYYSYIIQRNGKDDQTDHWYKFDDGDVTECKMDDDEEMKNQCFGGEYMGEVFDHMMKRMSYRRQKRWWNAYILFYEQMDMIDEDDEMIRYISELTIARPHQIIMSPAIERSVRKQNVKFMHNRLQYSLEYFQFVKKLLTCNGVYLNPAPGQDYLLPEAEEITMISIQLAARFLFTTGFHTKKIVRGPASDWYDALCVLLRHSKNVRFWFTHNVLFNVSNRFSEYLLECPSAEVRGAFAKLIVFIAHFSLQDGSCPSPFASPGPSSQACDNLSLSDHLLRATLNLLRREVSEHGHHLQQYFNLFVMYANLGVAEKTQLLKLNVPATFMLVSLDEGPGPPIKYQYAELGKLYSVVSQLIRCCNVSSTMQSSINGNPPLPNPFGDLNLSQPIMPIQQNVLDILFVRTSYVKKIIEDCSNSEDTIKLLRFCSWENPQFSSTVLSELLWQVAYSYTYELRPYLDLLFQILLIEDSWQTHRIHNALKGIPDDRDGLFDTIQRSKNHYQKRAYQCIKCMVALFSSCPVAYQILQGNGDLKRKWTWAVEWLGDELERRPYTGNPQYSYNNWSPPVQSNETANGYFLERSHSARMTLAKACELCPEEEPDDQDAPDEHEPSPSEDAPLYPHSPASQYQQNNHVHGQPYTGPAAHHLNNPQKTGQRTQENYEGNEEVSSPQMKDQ
How it was run: (§1)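 Using Biotin-Ahx-Ub-VS at 0.5 µM final for 1 h, DUBs were labelled in HEK293T lysate (495 µg per sample) that had first been treated in triplicate with fragment at 200 µM or vehicle for 3 h. NeutrAvidin enrichment, LysC and trypsin digestion and diaPASEF LC-MS/MS followed. Spectronaut label-free quantities were global-median-normalised. Values are average log2 fragment/vehicle ratios by unpaired t-test, using proteins with ≥2 unique peptides.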

UniProt P51784 = biological target: UniProt P51784
Sequence of UniProt P51784 (P51784 whole entry): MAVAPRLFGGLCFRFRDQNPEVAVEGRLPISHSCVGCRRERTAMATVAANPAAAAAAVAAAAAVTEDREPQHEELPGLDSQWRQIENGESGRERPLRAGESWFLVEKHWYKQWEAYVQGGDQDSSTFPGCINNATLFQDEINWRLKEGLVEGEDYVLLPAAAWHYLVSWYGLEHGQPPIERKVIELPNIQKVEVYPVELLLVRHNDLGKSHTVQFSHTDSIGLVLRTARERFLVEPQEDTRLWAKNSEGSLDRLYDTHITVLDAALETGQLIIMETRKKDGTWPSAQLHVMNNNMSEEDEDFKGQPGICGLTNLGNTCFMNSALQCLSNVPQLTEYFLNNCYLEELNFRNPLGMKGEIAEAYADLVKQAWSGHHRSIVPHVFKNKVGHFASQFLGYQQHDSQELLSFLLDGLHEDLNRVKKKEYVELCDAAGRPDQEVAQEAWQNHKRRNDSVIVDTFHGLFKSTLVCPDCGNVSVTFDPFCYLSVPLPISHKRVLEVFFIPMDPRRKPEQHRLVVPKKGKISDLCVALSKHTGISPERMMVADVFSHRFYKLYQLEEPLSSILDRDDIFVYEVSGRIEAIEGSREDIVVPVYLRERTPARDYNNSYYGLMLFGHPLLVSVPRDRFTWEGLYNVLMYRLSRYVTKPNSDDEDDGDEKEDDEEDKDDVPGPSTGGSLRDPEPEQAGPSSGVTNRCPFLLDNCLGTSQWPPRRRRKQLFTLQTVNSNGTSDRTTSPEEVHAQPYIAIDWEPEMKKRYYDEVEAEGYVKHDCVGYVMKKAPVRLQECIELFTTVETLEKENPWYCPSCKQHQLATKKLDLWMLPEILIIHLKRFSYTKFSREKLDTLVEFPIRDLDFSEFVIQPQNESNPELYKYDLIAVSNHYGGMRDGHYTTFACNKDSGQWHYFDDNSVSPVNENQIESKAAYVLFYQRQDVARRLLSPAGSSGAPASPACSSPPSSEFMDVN
How it was run: as §1

UniProt Q5T2D3 = biological target: T1, UniProt Q5T2D3
T1 sequence (whole entry): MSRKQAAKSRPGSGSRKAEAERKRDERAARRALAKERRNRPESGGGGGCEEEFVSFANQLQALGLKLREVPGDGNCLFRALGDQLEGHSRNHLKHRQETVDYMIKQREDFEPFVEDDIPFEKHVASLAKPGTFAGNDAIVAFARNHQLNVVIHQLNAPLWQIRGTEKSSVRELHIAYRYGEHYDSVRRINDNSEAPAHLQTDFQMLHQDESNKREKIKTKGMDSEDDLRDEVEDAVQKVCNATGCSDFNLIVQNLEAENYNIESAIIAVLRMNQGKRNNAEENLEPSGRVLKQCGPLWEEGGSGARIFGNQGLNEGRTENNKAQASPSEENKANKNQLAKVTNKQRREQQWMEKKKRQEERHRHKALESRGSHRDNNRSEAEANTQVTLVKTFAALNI
How it was run: as §1

UniProt Q8TE49 = biological target: T2, UniProt Q8TE49
T2 sequence (whole entry): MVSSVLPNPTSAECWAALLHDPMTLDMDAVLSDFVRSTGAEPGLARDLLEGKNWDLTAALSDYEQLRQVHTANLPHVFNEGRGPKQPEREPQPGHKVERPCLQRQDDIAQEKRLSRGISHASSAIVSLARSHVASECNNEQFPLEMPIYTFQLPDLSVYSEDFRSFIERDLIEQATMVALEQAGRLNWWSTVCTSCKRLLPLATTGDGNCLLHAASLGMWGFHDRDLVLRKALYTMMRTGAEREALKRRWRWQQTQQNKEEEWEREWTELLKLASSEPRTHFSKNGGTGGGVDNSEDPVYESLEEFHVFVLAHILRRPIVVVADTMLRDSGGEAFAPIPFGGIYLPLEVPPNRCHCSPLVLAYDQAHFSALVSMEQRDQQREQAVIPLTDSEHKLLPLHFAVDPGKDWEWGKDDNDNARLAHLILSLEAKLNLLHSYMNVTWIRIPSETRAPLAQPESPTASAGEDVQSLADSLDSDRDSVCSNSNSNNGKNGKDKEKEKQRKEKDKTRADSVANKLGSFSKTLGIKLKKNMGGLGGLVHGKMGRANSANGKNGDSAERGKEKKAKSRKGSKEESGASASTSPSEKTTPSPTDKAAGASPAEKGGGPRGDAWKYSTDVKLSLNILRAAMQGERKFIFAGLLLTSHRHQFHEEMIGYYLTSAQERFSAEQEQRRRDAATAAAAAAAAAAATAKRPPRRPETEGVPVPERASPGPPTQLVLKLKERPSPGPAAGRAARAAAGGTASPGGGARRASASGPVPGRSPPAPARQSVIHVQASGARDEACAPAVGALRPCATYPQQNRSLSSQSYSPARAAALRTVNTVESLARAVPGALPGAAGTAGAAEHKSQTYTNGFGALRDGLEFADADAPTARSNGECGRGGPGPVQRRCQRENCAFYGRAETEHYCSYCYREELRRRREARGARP
How it was run: as §1

UniProt Q9P2H5 = biological target: T3, UniProt Q9P2H5
T3 sequence (whole entry): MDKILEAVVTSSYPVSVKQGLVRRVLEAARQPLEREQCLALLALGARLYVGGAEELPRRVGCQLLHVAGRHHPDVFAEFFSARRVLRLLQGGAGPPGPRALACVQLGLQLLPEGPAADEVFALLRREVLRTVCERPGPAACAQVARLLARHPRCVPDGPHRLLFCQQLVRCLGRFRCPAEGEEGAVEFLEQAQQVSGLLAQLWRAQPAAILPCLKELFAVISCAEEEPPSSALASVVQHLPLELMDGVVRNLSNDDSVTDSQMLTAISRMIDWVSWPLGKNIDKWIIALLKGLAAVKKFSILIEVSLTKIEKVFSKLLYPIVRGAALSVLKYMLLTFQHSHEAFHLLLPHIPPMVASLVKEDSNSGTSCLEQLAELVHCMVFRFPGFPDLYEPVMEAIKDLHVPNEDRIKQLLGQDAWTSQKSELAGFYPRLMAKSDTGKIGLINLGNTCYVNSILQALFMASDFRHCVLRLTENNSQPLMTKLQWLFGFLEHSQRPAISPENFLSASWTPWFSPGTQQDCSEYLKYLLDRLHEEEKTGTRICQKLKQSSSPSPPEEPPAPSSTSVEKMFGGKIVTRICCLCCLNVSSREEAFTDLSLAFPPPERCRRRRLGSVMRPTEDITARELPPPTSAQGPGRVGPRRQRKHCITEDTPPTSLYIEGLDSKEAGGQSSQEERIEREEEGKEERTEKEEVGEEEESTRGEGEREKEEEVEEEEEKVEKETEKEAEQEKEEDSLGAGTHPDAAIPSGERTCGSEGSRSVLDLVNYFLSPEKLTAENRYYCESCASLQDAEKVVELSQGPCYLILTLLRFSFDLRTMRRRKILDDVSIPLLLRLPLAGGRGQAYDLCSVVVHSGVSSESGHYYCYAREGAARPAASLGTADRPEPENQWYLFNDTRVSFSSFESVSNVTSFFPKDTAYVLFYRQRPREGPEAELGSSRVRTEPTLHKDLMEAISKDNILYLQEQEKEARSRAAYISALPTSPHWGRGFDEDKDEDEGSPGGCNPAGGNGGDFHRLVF
How it was run: as §1

UniProt Q9UGI0 = biological target: T4, UniProt Q9UGI0
T4 sequence (whole entry): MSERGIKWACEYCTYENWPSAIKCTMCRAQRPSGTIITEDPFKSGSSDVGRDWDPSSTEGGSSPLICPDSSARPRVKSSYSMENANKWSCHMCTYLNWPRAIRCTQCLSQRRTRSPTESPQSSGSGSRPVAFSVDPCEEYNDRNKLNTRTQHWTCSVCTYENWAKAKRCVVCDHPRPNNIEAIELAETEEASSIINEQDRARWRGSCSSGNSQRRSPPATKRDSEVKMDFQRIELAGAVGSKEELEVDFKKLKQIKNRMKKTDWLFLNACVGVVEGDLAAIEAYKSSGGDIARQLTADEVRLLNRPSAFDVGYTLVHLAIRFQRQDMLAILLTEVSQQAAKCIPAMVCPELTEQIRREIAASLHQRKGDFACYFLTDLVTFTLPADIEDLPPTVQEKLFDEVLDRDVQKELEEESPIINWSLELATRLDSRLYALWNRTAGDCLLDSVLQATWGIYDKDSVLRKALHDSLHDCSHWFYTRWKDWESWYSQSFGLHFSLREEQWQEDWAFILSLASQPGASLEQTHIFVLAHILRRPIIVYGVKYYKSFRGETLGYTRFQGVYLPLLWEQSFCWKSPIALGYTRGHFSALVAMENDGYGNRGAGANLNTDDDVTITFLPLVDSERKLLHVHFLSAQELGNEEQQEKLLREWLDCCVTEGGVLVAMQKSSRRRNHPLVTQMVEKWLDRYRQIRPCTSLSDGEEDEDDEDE
How it was run: as §1

YOD1 = biological target: T5, YOD1 (UniProt Q5VVQ6)
T5 sequence (whole entry): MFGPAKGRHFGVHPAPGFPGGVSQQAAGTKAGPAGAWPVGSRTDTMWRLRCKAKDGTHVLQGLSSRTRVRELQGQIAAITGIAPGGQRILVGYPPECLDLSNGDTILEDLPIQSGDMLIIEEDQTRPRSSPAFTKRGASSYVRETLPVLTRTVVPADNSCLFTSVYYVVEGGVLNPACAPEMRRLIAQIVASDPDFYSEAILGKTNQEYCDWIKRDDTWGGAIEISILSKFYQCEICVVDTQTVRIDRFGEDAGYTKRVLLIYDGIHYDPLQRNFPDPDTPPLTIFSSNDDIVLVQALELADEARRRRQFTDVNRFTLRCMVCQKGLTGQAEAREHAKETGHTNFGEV
How it was run: as §1

Structure (SMILES) | log2 ratio of Biotin-Ahx-Ub-VS probe labelling (UniProt O00507) | log2 ratio of Biotin-Ahx-Ub-VS probe labelling (UniProt P51784) | log2 ratio of Biotin-Ahx-Ub-VS probe labelling (UniProt Q5T2D3) | log2 ratio of Biotin-Ahx-Ub-VS probe labelling (UniProt Q8TE49) | log2 ratio of Biotin-Ahx-Ub-VS probe labelling (UniProt Q9P2H5) | log2 ratio of Biotin-Ahx-Ub-VS probe labelling (UniProt Q9UGI0) | log2 ratio of Biotin-Ahx-Ub-VS probe labelling (YOD1)
Cc1nnc(C(NC(=O)CCl)c2ccccc2)n1C (stereo not drawn) | 1.12 | 0.68 | 0.343 | 0.469 | 0.372 | 0.693 | 0.747
O=C(CCl)NCc1ccc(N2CCOCC2)c(F)c1 | 0.631 | 0.16 | -0.134 | -0.275 | -0.291 | -0.051 | 0.276
Cc1ccc(N(C(=O)CCl)C2C=CS(=O)(=O)C2)cc1 (stereo not drawn) | 0.428 | 0.0438 | 0.136 | -0.0818 | -0.196 | -0.0234 | 0.412
Cc1ccn2cc(CNC(=O)CCl)nc2c1.Cl | 0.237 | -0.0387 | -0.599 | -0.359 | -0.141 | -0.262 | 0.0926
CC(NC(=O)CCl)c1cccc2ccccc12 (stereo not drawn) | 0.0439 | -0.0702 | -0.196 | -1.06 (active) | -0.463 | -0.905 | 0.0311
CCN(C(=O)CCl)C1CCCCC1 | 0.476 | 0.0309 | -0.00741 | -0.32 | -0.0524 | 0.069 | 0.333
Cl.O=C(CCl)N1CCC(Cc2nccs2)C1 (stereo not drawn) | -0.185 | 0.0118 | -0.239 | -0.308 | -0.239 | -0.507 | -0.104
Cc1ccc(C)c(Oc2ccc(CNC(=O)CCl)cn2)c1.Cl | -0.379 | -0.367 | -0.187 | -0.677 | -0.375 | -0.886 | -0.149
O=C(CCl)N1CCc2[nH]c3ccccc3c2C1 | -1.27 (active) | -0.429 | -0.115 | -0.338 | -0.439 | -1.68 (active) | -0.2
O=C(CCl)N1CCCN(C(=O)c2ccc(Cl)cc2)CC1 | -0.381 | -0.139 | -0.134 | -0.265 | -0.166 | -0.84 | -0.417
O=C(CCl)N1CCC(c2noc3cc(F)ccc23)CC1 | -0.609 | 0.00105 | -0.212 | -0.807 | -0.0991 | -1.02 (active) | -0.0109
CCCn1nccc1NC(=O)CCl | -0.381 | -0.0768 | -0.0284 | -1.02 (active) | -0.452 | -0.251 | -0.159
C/C(=C\CNC(=O)CCl)c1cnn(C)c1.Cl | -0.224 | -0.391 | -0.0109 | -0.499 | -0.465 | -0.0207 | -0.155
CS(=O)(=O)N1CCCN(C(=O)CCl)CC1 | 0.0618 | -0.0587 | -0.154 | -0.261 | -0.224 | -0.469 | 0.146
O=C(CCl)N1CCc2ccccc2C(O)C1 (stereo not drawn) | -0.255 | -0.0328 | -0.418 | -0.836 | 0.153 | -1.86 (active) | -0.325
CC1(NC(=O)CCl)CCS(=O)(=O)C1 (stereo not drawn) | -0.402 | -0.612 | -0.858 | -1.44 (active) | -0.61 | -0.698 | -0.754
O=C(CCl)NCC(=O)N1CCCC1 | -0.0296 | 0.172 | -0.355 | -0.471 | -0.207 | -0.151 | -0.225
COc1ccc(-c2csc(NC(=O)CCl)n2)cc1 | -0.576 | -0.0937 | -0.257 | -0.479 | -0.528 | -2.09 (active) | -0.00199
COCC[C@@H](NC(=O)CCl)c1ccccc1 | -0.0256 | 0.0932 | -0.0591 | -0.208 | -0.159 | -0.681 | 0.231
